# Assay results reported in ChEMBL document CHEMBL5308504, “Tm Shift (DSF) assay results for EUbOPEN Chemogenomics Library” (2023).
# “And” between values parts separate entries of the source, which are not always exact repeats. Identical values can stand only once.
# How the values were obtained:
# [1] = molecular target: Bromodomain-containing protein 4 (Homo sapiens) (UniProt O60885); details: Compound concentration 20.0 uM, Protein concentration 2.0 uM, Result type QC Liability
# [2] = molecular target: T1, Transcription intermediary factor 1-alpha (Homo sapiens) (UniProt O15164); details: Compound concentration 20.0 uM, Protein concentration 2.0 uM, Result type QC Liability
# T1 sequence (whole entry): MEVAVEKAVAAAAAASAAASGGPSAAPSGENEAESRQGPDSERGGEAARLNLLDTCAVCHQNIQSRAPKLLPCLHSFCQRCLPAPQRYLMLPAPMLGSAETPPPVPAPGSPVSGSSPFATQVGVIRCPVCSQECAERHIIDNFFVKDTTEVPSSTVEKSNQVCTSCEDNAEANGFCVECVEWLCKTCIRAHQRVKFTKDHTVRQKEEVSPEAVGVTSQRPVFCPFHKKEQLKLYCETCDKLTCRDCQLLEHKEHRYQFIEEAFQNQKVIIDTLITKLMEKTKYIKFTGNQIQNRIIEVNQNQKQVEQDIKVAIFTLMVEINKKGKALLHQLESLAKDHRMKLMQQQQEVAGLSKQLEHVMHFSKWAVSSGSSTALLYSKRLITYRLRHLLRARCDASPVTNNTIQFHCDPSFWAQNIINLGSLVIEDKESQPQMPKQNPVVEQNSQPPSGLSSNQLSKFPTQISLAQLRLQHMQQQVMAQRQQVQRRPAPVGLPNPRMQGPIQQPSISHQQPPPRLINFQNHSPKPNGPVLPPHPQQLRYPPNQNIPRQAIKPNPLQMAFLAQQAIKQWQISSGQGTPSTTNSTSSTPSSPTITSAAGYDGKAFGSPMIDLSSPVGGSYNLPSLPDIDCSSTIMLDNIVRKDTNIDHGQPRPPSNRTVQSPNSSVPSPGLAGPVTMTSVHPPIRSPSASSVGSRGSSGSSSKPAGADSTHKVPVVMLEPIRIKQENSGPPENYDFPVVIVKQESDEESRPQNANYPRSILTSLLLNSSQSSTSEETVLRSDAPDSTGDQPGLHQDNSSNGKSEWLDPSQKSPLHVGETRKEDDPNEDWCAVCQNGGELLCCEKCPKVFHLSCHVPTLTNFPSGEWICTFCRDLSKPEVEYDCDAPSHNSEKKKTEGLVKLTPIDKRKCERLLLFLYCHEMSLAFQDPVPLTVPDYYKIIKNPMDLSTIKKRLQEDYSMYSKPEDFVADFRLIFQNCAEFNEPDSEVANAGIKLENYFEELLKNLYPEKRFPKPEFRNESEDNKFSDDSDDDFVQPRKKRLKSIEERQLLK
SMILES,ΔTm [1] [°C],ΔTm [2]
CC(C)(O)CNC(=O)N1C(=O)N(c2cccc(C(F)(F)F)c2)C2=C(C(=O)CC2)[C@H]1c1ccc(C#N)cc1,0.34,0.22 °C
CC1(C)CCN(C(=O)C2CN(c3c4c(nc5ccnn35)CCNCC4)C2)C1,-0.32,0.23 °C
Cc1nc2c(cc1F)c(-c1nnc3c(n1)NC(=O)C3(C)C)nn2Cc1cccc(F)c1F,-0.37,0.14 °C
Nc1nccc(-c2c(-c3ccc(F)cc3)ncn2C2CCCCC2)n1,0.24,-0.83 °C
CCNC(=O)c1ccc2c(c1)NC(=O)/C2=C(\Nc1ccc(CN(C)C)cc1)c1ccccc1,–,0.37 °C and -3.62 °C
CCc1ccc(-c2ncn(CC3(F)CCN(C)CC3)c2-c2ccnc3[nH]ccc23)nc1,-2.66,-2.61 °C
COc1ccccc1S(=O)(=O)Nc1ccc2c(c1)CN(C)C(=O)N2,–,-1.03 °C
N[C@@H]1CCCN(c2c(/C=C3\SC(=O)NC3=O)cccc2-c2ccccc2)C1,-2.91,-2.28 °C
COc1ccc(S(=O)(=O)N2CCOCC2)cc1Nc1ccc2c(n1)N(C1CCN(C)CC1)[C@H](C)C(=O)N2C,-8.74,-1.33 °C
CNc1oc(-c2cccc3ccccc23)nc1C#N,-3.26,-0.7 °C
Nc1ncnc2c1c(I)cn2[C@@H]1O[C@H](CO)[C@@H](O)[C@H]1O,-1.9,-4 °C
CC(=O)N1CCC(c2ccc(C(=O)NC3=NCCN3)cc2C(F)(F)F)CC1,-0.26,0.31 °C
CN1CCN(C(=O)c2ccc(N(C)c3ncc(C(F)(F)F)c(N[C@@H]4CCC[C@@H]4C(N)=O)n3)cc2)CC1,-1.86,0.25 °C
CCC(C(=O)Nc1ccc(-c2cc3ccccc3s2)c(C(N)=O)c1)c1nccs1 (stereo unspecified),-0.87,0.44 °C
